Compounds with a hit are over-represented: about 4.9% of the library has one in this group of screens.
PP5 inh: blocks human protein phosphatase 5 activity. P53041. inhibition, % at 6.7 µM. purified PP5c, OMFP substrate fluorescence. actives 0.18% (n = 320,000);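 active = inhibition above the campaign's mean inhibition across all tested compounds plus 3 SD, cut at about 9.5% in these data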;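 note: 0% = DMSO only and 100% = 100 µM cantharidin control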
CSC inhib: cancer stem cell inhibition; actives 1.1% (n = 300,000); cancer stem cell-like cells viability, luminescence; inhibition, % at 7.5 µM; in the data active = inhibition above about 75%; inconclusive = no clear call, values can overlap the other calls; tested in HMLE shEcad cells
Calb FLC: C. albicans growth modulation with fluconazole. C. albicans CaCi-2 (fluconazole-resistant clinical isolate) + fluconazole, Alamar Blue growth, 48 h. growth inhibition, % (no concentration beside the values). actives 0.57% (n = 300,000);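 active = growth inhibition above about 58% in most replicates, limit read from the data, passing the limit was not always enough; inconclusive = exactly half the replicates above a set limit; inactive = most replicates below a set limit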;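 note: all wells also contain fluconazole at 8 µg/ml as a sub-toxic cotreatment; 0% = median of DMSO wells and 100% = median of geldanamycin control wells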
Beta apoptosis: beta cell apoptosis inhibition | INS-1E cytokine-induced death, ATP luminescence, 48 h; percent of positive-control rescue, neutral wells zero | protection from apoptosis, % (concentration not given with the values) | actives 0.8% (n = 300,000);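 active = Every replicate reaches about 75%, or at least half do and their mean reaches it too, limit read from the data; inconclusive = At least half of replicates reach the limit but their mean does not; inactive = Under half of replicates reach the limit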;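 note: 0% = cytokine-treated negative control wells and 100% = positive control rescue; higher means more ATP so stronger rescue from cytokine killing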
PP1 inh: counter-screen for PP5 inhibitors: inhibitors of human PP1-alpha; P62136; inhibition, % at 6.7 µM; purified PP1alpha, OMFP fluorescence; actives 0.9% (n = 320,000);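 active = inhibition above the mean inhibition of all tested compounds plus 3 SD, computed separately for each screening campaign, cut at about 15% in these data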
Mdm2-MdmX inh: human Mdm2/MdmX binding inhibition. inhibition, % at 8 µM. actives 3% (n = 330,000). SaOS-2 split-luciferase Mdm2/MdmX complementation, luminescence. O15151+Q00987;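 active = inhibition of at least 50% at 8 µM in the primary screen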
Target sequence (O15151 whole entry, looked up): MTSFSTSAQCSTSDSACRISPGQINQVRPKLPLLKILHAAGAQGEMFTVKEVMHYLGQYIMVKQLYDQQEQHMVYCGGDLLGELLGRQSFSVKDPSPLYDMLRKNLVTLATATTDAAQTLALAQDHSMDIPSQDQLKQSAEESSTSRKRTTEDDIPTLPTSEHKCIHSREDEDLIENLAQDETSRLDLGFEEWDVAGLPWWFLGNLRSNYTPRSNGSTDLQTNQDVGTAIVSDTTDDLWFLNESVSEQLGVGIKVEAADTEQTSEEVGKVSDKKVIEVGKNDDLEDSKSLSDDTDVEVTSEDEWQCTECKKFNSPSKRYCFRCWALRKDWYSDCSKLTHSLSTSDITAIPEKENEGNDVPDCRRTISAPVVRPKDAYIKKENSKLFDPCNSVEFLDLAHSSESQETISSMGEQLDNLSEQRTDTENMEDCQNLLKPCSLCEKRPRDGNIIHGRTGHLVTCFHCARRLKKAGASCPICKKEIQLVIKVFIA
Target sequence (Q00987 whole entry, looked up): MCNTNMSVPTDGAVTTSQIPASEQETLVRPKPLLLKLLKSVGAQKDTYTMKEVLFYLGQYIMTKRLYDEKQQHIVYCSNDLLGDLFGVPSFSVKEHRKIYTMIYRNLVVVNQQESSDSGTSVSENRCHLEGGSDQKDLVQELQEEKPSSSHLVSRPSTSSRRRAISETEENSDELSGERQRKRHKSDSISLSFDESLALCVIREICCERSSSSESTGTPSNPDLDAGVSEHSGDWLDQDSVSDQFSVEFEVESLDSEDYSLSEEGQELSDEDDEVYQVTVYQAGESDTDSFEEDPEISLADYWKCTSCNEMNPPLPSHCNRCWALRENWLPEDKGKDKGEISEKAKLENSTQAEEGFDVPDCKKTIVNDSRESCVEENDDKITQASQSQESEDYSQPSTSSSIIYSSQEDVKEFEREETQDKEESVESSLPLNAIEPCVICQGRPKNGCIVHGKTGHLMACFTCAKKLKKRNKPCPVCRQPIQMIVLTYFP
Mdm2-MdmX conf: human Mdm2/MdmX binding inhibition, confirmed. shares compounds with Mdm2-MdmX inh. luminescent assay. inhibition, % at 8 µM. actives 55% (n = 10,000); in the data active = inhibition above about 40%
FLuc counter: inhibits full-length luciferase, flagging false Mdm2/MdmX hits | shares compounds with Mdm2-MdmX inh | SaOS-2 full-length luciferase counterscreen, luminescence | inhibition, % at 8 µM | actives 77% (n = 6,200);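 active = mean inhibition at 8 µM reaching about 37%, which flags the compound as non-specific, limit read from the data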;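 note: p53-null SaOS-2 cells with luciferase driven by a doxycycline-inducible promoter; compound on cells about two nights before reading with doxycycline added after day one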
An asterisk follows results filed as active; ? = inconclusive; . = no result given; + = active, no number.

SMILES	PP5 inh	CSC inhib	Calb FLC	Beta apoptosis	PP1 inh	Mdm2-MdmX inh	Mdm2-MdmX conf	FLuc counter
Cc1cc(C(=O)COC(=O)Cc2ccc(Cl)cc2)c(C)n1C	.	0	.	8	.	17	.	.
O=C(OCn1ncc(Cl)c(Cl)c1=O)c1cccc(C(F)(F)F)c1	1	23	98*	7	2	82*	100*	52*
Cc1ccc(N=Nc2c(N)nn3c(C)cc(C)nc23)cc1	4	.	38	9	1	21	.	.
Cc1ccc(C(CC(=O)N2CCNCC2)c2ccccc2)c(O)c1C (stereo not drawn)	3	-1	16	-1	-3	21	.	.
COc1ccc([C@@H]2[C@@H]3C(=O)N(C(C)(C)C)C(=O)[C@@H]3[C@]3(CC(C)C)C(=O)N(c4ccc(C(F)(F)F)cc4)C(=O)N23)cc1	1	-6	8	9	2	74*	76*	35
COc1cc2c(cc1OC)C(c1ccccc1)N(C(=O)C(C)(C)C)CC2 (stereo not drawn)	.	.	-5	.	.	-35	.	.
O=C(CNC(=O)c1ccc2c(c1)OCCO2)N/N=C/c1cccc(Br)c1	1	-7	-2	-1	1	-2	.	.
CC1CCN(c2c([N+](=O)[O-])c(=O)oc3ccccc23)CC1	-2	-8	5	-5	-5	-8	.	.
Cc1ccccc1NC(=O)Cc1nc(COC(=O)c2ccc(S(C)(=O)=O)c([N+](=O)[O-])c2)cs1	1	.	.	.	2	97*	94*	57*
CCNC(=S)N(CCc1ccc(S(N)(=O)=O)cc1)C1CC(=O)N(c2ccccc2)C1=O (stereo not drawn)	2	22	13	.	1	9	.	.
CC(NCc1ccc(-c2ccccc2)cc1)C(O)c1ccccc1 (stereo not drawn)	-1	63	1	8	7	82*	63*	64*
CCOc1cc(C(=O)N2CCC(CC3CC(c4cccc(Br)c4)=NO3)(C(=O)NCC3CCCCC3)CC2)cc(OCC)c1OCC (stereo not drawn)	6	-2	23	.	2	2	.	.
Cc1cc(Br)ccc1OCCn1ccnc1	1	-6	-10	-1	2	18	.	.
COc1c(Cl)cc(Cl)cc1/C=C/C(=O)c1ccc(NC(=O)c2cccs2)cc1	-5	103*	10	23	-1	99*	95*	59*
O=C(Nc1ccc(N2CCOCC2)c(F)c1)c1cccs1	-3	-7	-5	8	-5	-68	.	.
CCN(CC)C(=O)COc1ccc2c3c(c(=O)oc2c1)CCCC3	1	-20	13	0	2	-22	.	.
COCCNC(=O)CSc1nc(N)c(NC(=O)c2ccccc2F)c(=O)[nH]1	1	-5	6	.	0	1	.	.
CCOC(=O)CNC(=O)CSc1nnc(NC(=O)c2ccc(C)cc2)s1	2	2	-8	0	-2	54*	41*	68*
O=C(Nc1nc(-c2cc3ccccc3o2)cs1)c1ccc(S(=O)(=O)N2CCCC2)cc1	4	18	4	72	3	28	.	.
O=C(N/N=C/c1cn(-c2ccccc2)nc1-c1cccs1)c1ccc(Cl)cc1	2	-7	-14	48	6	52*	31	.
CCOc1ccc(OCC(=O)Nc2ccccc2N2CCCC2)cc1	0	-7	4	-4	1	51*	72*	60*
O=C(N/N=C(\Cc1ncc[nH]1)c1ccccc1)c1cccnc1	0	100*	3	7	-1	54*	64*	33
CCCCCCc1cc2cc(-c3nnc(-c4ccccc4O)o3)c(=O)oc2cc1O	-2	109*	20	106*	1	73*	91*	22
CCCOC(=O)c1ccc(Oc2c(-c3ccc(OCC)cc3O)n[nH]c2C)cc1	2	137*	-20	37	0	71*	11	.
Cc1cc(N2CCOCC2)ccc1/C=C1\NC(=O)N(Cc2ccccc2F)C1=O	-3	11	2	8	-5	71*	10	.
SMILES	PP5 inh	CSC inhib	Calb FLC	Beta apoptosis	PP1 inh	Mdm2-MdmX inh	Mdm2-MdmX conf	FLuc counter
CC[C@@]12C(=O)N(c3ccc(OC)cc3)C(=O)N1[C@H](c1ccc(Cl)cc1)[C@@H]1C(=O)N(C3CCCCC3)C(=O)[C@@H]12	5	6	-6	4	2	50	48*	49*
CCOc1cc(C(=O)Nc2ccccc2F)cc(Br)c1OCC	0	4	7	10	1	33	.	.
Cc1ccc(N/C(N)=N/c2nc3c(c(=O)[nH]2)CCCC3)c(C)c1	-1	.	-16	.	-2	44	.	.
CCOC(=O)CCSCC(=O)N1N=C(c2cccs2)CC1c1ccc(C)cc1 (stereo not drawn)	1	-2	-4	1	2	5	.	.
CC(=O)Oc1c(-c2ccc(Br)o2)oc2ccccc2c1=O	2	21	85*	2	1	93*	41*	30
CCN(CC)S(=O)(=O)c1cc(NC(=O)CSc2nnc(N)s2)ccc1C	2	-3	.	-4	-4	12	.	.
Cc1ccc(CNC(=O)CN(C(=O)N2CCN(C)CC2)S(=O)(=O)c2ccc(C)cc2)cc1	0	.	-3	-4	-8	7	.	.
CC(=O)NC(c1ccc(C)cc1)c1cc(Cl)c2cccnc2c1O (stereo not drawn)	.	18	-3	6	.	87*	77*	21
Nc1c(N2CCCC2)cc(Cl)c2nonc12	6	-5	-2	2	4	-16	.	.
Cc1ccc(C(=O)OCC(=O)N2CCOCC2)cc1	3	-4	-6	0	-1	-23	.	.
COc1ccc(C(=O)O/N=C(\N)Cc2ccc(Cl)c(Cl)c2)cc1OC	4	-4	2	7	0	101*	100*	27
C/C(CC1CC2=C(CC1(C)C)C(C)(C)CCC2)=N\NC(N)=S (stereo not drawn)	0	.	-3	.	1	51*	-14	.
CC(Oc1ccccc1)C(=O)Nc1ccc(NC(=O)c2ccccc2)cc1 (stereo not drawn)	0	1	0	-2	0	66*	37	52*
N#CC1=C2SCC(O)(c3ccccc3)N2C(=O)CC1c1ccccc1 (stereo not drawn)	1	54	10	15	3	76*	74*	58*
Cc1nnc2c3ccccc3c(-c3ccc(O)cc3)nn12	-1	3	-8	-6	-6	66*	33	62*
CN(C(=O)c1ccc(S(=O)(=O)c2cccc(Cl)c2)c([N+](=O)[O-])c1)C1CCCCC1	4	47	-2	-9	0	73*	60*	29
O=C1C(=O)N(c2nccs2)C(c2ccccc2)/C1=C(\O)c1ccc2c(c1)OCCO2 (stereo not drawn)	-5	42	-9	-6	0	74*	88*	21
